# 697 NFkB inh = inhibitors of the PMA/ionomycin-induced NF-kB reporter in 697 B cells; 697 B-cell NF-kB luciferase reporter, 16 h; inhibition, % at 4 µM; 0.33% of 330,000 active; AID 435022; in the data active = inhibition above about 35%
# HIF activator = HIF pathway transcriptional activation. activation, % at 7.5 µM (by protocol). 0.32% of 300,000 active. U2OS HRE-luciferase reporter, luminescence; normalized: DMSO 0%, desferrioxamine 100%;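 active = mean activation of at least 10% of the iron chelator positive control signal, with at least half of replicates also reaching 10%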
# F508del corr = CFTR F508del correction in bronchial cells. 0.36% of 350,000 active. activity (quench increase), % at 7.58 µM. CFBE cells, YFP halide quenching; stimulated with forskolin plus potentiator P3; % fluorescence drop versus neutral controls;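 active = mean added fluorescence quench of at least 8% versus neutral control, with both replicates also reaching 8%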;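 note: cells transiently co-express mutant CFTR-F508del with the halide-sensitive YFP; corrector assay measuring rescue of mutant channel to the surface after 24 h compound exposure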
# Jurkat NFkB inh = inhibitors of the PMA/ionomycin-induced NF-kB reporter in Jurkat cells | PMA/ionomycin-induced NF-kB luciferase reporter, luminescence | inhibition, % at 4 µM | 0.53% of 330,000 active | AID 435003; in the data active = inhibition above about 50%
# Jurkat NFkB conf = lowers PMA/ionomycin-induced NF-kB signal in Jurkat cells | inhibition, % at 4 µM | Jurkat NF-kB luciferase, 16 h | shares compounds with Jurkat NFkB inh | 27% of 2,700 active;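 active = inhibition reaching about 45% at 4 µM in either replicate, limit read from the data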;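 note: plate controls were PMA/ionomycin stimulated DMSO wells for no effect and unstimulated DMSO wells for full effect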
# Active calls of the source: *; ? = inconclusive; nt = not tested or not shown. An excerpt weighted towards active compounds, which were near 0.93% of everything screened.
SMILES,697 NFkB inh,HIF activator,F508del corr,Jurkat NFkB inh,Jurkat NFkB conf
O=C(NC1CCCC1)N1CCCCN2[C@H](CO)[C@H](c3ccc(/C=C/c4ccccc4)cc3)[C@@H]2C1,nt,nt,2,nt,nt
CCCSc1nnc(Sc2nnnn2-c2ccccc2)s1,-30,1,nt,87*,61*
O=S(=O)(Nc1ccc(F)cc1Cl)c1ccc(-c2cnc(C3CC3)o2)cc1,-26,0,14*,52*,52*
CCCCc1ccc(-c2nn[nH]n2)nc1,nt,nt,0,nt,nt
CNc1ncc(C(=O)c2ccc(Cl)cc2)s1,-104,1,nt,-92,nt
CCCNC(=O)N1CC2(CCN(CC3CC3)CC2)c2c(n(C)c3cc(OC)ccc23)[C@H]1CO,nt,nt,3,nt,nt
COc1ccc2cc(C(=O)N/N=C/c3cc(OC)c(OC)c(OC)c3)[nH]c2c1,17,1,3,11,nt
COc1ccc(CCC(=O)Nc2ncc(C)s2)cc1OC,-8,-1,2,-21,nt
NC(N)=Nc1nc(C2COc3ccccc3O2)cs1 (stereo not drawn),-239,1,-1,-167,-87
Cc1oc(-c2ccoc2)nc1CN(CC1CCC(=O)N1)C(C)C (stereo not drawn),-8,-1,-1,3,nt
O=C(N/N=C/C(Cl)=C\c1ccccc1)c1cccs1,-217,4,-2,-167,-92
CCn1c2ccccc2c2cc(NC(=O)c3cc(OC)c(OC)c(OC)c3)ccc21,-140,-56,2,57*,51*
COc1cc2nc(Nc3ccc(C)c(Cl)c3)nc(N)c2cc1OC,-13,-2,5,38,nt
CN1CCCC1CCNc1ccc2c(=O)c3ccccc3oc2c1 (stereo not drawn),-161,5,4,-218,-38
O=C(c1cc(-c2ccc(Cl)cc2Cl)on1)N1CCCCCC1,-180,0,-2,-162,-132
Cc1ccc(-c2cnc(C3CC3)o2)cc1S(=O)(=O)Nc1ccccc1,-40,2,nt,26,nt
Cc1[nH]c2ccc(C(=O)N3CCN(c4cccc(Cl)c4)CC3)cc2c1C,-6,2,-2,17,nt
CCS(=O)(=O)NCC[C@H]1CC[C@H](NC(=O)Cc2ccccn2)[C@@H](CO)O1,nt,nt,-4,nt,nt
COc1ccc(-c2ccc([C@H]3[C@H](CO)N4C(=O)CN(C(=O)NC(C)C)C[C@@H]34)cc2)cc1,nt,nt,0,nt,nt
COc1ccc(NC(=O)Nc2ccc3c(c2)[C@@H]2C[C@H](CC(=O)N4CCN(C)CC4)O[C@@H](CO)[C@@H]2O3)cc1,nt,nt,1,nt,nt
Cc1nc(NC2=NCN(CCCN3CCOCC3)CN2)nc2c(C)cccc12,-38,nt,nt,64*,-2
Fc1ccccc1-c1nc(-c2ccc(Cl)cc2)no1,-247,2,nt,-176,-76
CCN(CC)c1ccc(/C=N/NC(=O)c2cccc(S(=O)(=O)Nc3ccccc3OC)c2)cc1,-7,0,4,-21,nt
C[C@H]1CN([C@@H](C)CO)C(=O)c2cc(NC(=O)Nc3ccc(F)cc3)ccc2O[C@H]1CN(C)Cc1ccncc1,nt,nt,-1,nt,nt
Cc1ccc(NC(=S)NNC(=S)Nc2ccc(C)cc2C)cc1,-7,0,3,66*,-18
SMILES,697 NFkB inh,HIF activator,F508del corr,Jurkat NFkB inh,Jurkat NFkB conf
O=C(Nc1ccc2c(c1)OCCO2)c1ccccn1,-73,-5,0,-70,nt
O=C(Nc1ccc(N2CCCC2)cc1)c1ccc(Br)cc1,-30,1,nt,-23,nt
Cc1ccc(-c2nc(-c3ccccn3)no2)cc1Cl,-116,-7,nt,13,nt
CC(=O)N[C@H]1CC[C@@H](CCNC(=O)C2CCCCC2)O[C@H]1CO,nt,nt,2,nt,nt
C[C@H](O)C#Cc1cnc2c(c1)C(=O)N([C@@H](C)CO)C[C@@H](C)[C@H](CN(C)CC1CCCCC1)O2,nt,nt,1,nt,nt
COc1cccc(N2CCN(c3ncnc4c3cnn4-c3ccc(C)cc3C)CC2)c1,22,1,5,87*,70*
CN1C(=O)c2cc(NC(=O)C3CC3)ccc2OC[C@@H]2O[C@@H](CC(=O)NCc3ccccc3F)CC[C@@H]21,nt,nt,-6,nt,nt
CCCN(CCC)C1=CC(=[N+]2CCCC2)CC(C)(C)C1,4,0,?,69*,40
N=c1c(C(=O)NCc2ccccc2)cc2c(=O)n3ccccc3nc2n1CCCN1CCOCC1,-14,nt,nt,35,nt
Cc1occc1C(=O)N/N=C/c1ccc(OCc2ccccc2)cc1,-44,3,-3,-61,nt
COc1ccc(-c2nc3cc([N+](=O)[O-])ccc3o2)cc1,-246,0,-1,-170,-122
COc1ccc(/C=N/NC(=O)CCn2cnc(-c3ccccc3)c2-c2ccccc2)cc1OC,-33,1,nt,64*,20
COc1ccc(NC(=O)c2ccc(OCC3CCCO3)cc2)cc1Cl (stereo not drawn),-60,nt,-1,-71,nt
Cc1cc(OCC(=O)Nc2cccnc2)c2c(C)c(C)c(=O)oc2c1,20,0,2,1,nt
Cc1ccc(C(=O)N[C@H](C(=O)OCc2cc(=O)n3c(n2)sc2ccccc23)C(C)C)cc1,10,0,nt,-23,nt
CCOC(=O)c1sc(=NC(=O)c2ccc(Cl)s2)n(C)c1C,-153,2,0,-206,-83
O=C(Nc1ccc2c(c1)OCO2)c1ccc2c(c1)OCO2,-152,0,nt,-136,nt
COc1cccc(C2CC(=O)Nc3cc4c(cc32)CCC4)c1 (stereo not drawn),-56,-2,-2,61*,51*
Cc1cc(OCC(=O)NCC2CCC(C(=O)O)CC2)c2c(C)c(Cc3ccccc3)c(=O)oc2c1 (stereo not drawn),33,0,-4,3,nt
COc1ccccc1NC(CC(=O)c1ccccc1)C(=O)OCC(=O)c1ccc(F)cc1 (stereo not drawn),-168,3,nt,-173,-41
CCC(=O)N(C)C[C@H]1Oc2cc(C#CC(C)(C)O)ccc2S(=O)(=O)N([C@@H](C)CO)C[C@@H]1C,nt,nt,-1,nt,nt
CN1CCC(NCCC(c2ccc(F)cc2)c2ccc(Cl)cc2)CC1 (stereo not drawn),19,-16,0,72*,29

# Screens deposited in PubChem BioAssay by several laboratories.
